In all, about 25,000 sequences were measured (“ln(normalized median fluorescence intensity)”: median about 7.1, highest 2% from about 10 on). The entries come from a sample that favours the highest values as a whole.

This experiment relates to PfSIP2 AP2 domain 1 (GST-tagged). In words: gcPBM binding intensity (ln(normalized median fluorescence intensity)); higher = stronger DNA binding. The method in brief: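 For binding intensity, the highest Masliner-normalised natural-log median intensity across replicate spots of either probe orientation was taken. Protein bound to the array was stained with Alexa488 anti-GST antibody and scanned at 488 nm. The protein, GST-tagged P. falciparum DNA-binding domains from E. coli at about 25 μg on average, had been applied for 1 h to an Agilent 4 × 180k array of primer-extended double-stranded 36-bp intergenic genomic probes and negative controls.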
On to “AAAAAAAAAAAAAAAGCACACACCAATGAGCAGCTT [CACACA_site1845]”, for which the “gcPBM binding intensity (ln)” value is 7.62.

Take “TATATATATGTGTTTACACACAATAATGAATTAAAA [CACACA_site4659]”: the “gcPBM binding intensity (ln)” value was 7.28.

As for “AAAAATATAATATAATGTACACAAAAAAAAAAAAAT [XGTACX_site4914]”, the “gcPBM binding intensity (ln)” value came out at 7.13.

Turning to “AAAACATTGTTGAACTGTTTTATTTATAAATATAAG [XGTACX_negctrl_site393]”, the “gcPBM binding intensity (ln)” value came out at 7.02.

For “TCCTTATTTATATAATGTACTTTTTTTTTTCATTTT [XGTACX_site4275]”, the “gcPBM binding intensity (ln)” value came out at 6.92.

Turning to “TTCTATTTGTAAAATTGTACAAAATAAATAACAAAA [XGTACX_site1007]”, the “gcPBM binding intensity (ln)” value was 7.04.

Take “TGTTATTTTAAAAAAAAAATTATTAACTTAAAAAAA [CACACA_negctrl_site1641]”: the “gcPBM binding intensity (ln)” value worked out at 6.68.

For the sequence “ATTATATATATTTATGCACACAAAATATATTATATA [CACACA_site9244]”, the “gcPBM binding intensity (ln)” value is 7.56.

Regarding “ATATTTATTTTATAAAGTACTAAAAAATATATTATA [XGTACX_site8522]”, the “gcPBM binding intensity (ln)” value was determined as 6.9.

For the sequence AGGATAAAAGTTATGGTGCATTAACCTATTTAAATA, the “gcPBM binding intensity (ln)” value is 10.2.

For “ATGTTTTGTAAAATGATTAAATATTAAGATTCAATA [CACACA_negctrl_site1743]”, the “gcPBM binding intensity (ln)” value stood at 6.7.

In the case of CATCATCTTTTAAAGGTGCATAATAATATTGTTAAT, the “gcPBM binding intensity (ln)” value worked out at 11.1.

For “TACAAATATATATGCACACACATATACATACAGATA [CACACA_site5238]”, the “gcPBM binding intensity (ln)” value worked out at 7.27.

Turning to “ATCAAAATTGTCATTACACACCTTTATTTTTATAAT [CACACA_site5071]”, the “gcPBM binding intensity (ln)” value was 7.12.

With “TTCTTCAATATATTCTTACACACTTAAAAAAAAAAA [CACACA_site228]”, the “gcPBM binding intensity (ln)” value amounted to 7.5.

As for “ATATTTTTATTTAAATCACATCATTTTGTTTATTTG [CACACA_negctrl_site1056]”, the “gcPBM binding intensity (ln)” value was determined as 6.95.

For “CTACCTTTAATATATACACACACATAAAAAAAATAT [CACACA_site8548]”, the “gcPBM binding intensity (ln)” value was 7.44.

“AAAAAGGAAATAATAACACACATTAATAATTATAAA [CACACA_site3401]”: the “gcPBM binding intensity (ln)” value was 6.67.

On to “ATATGTACAAGTTATACACACATGTACAGTTATATA [CACACA_site6706]”, for which the “gcPBM binding intensity (ln)” value amounted to 7.11.

Turning to “ATTATAAAAATATCGTGTACATATTTTTTAAAATAA [XGTACX_site5072]”, the “gcPBM binding intensity (ln)” value was determined as 7.12.

Turning to TTTTTTTTTTTTTTGGTGCGTTTATATATAAATATA, the “gcPBM binding intensity (ln)” value came out at 8.81.

Consider TTTTTGTTACCTATTGTGCACTTCATATAAATTAAA, for which the “gcPBM binding intensity (ln)” value turned out to be 10.8.

Turning to “AAAAAAAATTATATATGTACTTATTAATCCTTATAT [XGTACX_site1389]”, the “gcPBM binding intensity (ln)” value turned out to be 6.86.

Turning to “AAGATAAAATTATGCACACATACGAATAATTTTAAA [CACACA_site1705]”, the “gcPBM binding intensity (ln)” value amounted to 7.24.

“ATTTTTTTTTTTTTTTTTTTTGCACCATAAAATAAT [CACACA_negctrl_site1324]”: the “gcPBM binding intensity (ln)” value was 11.3.

As to “ATATATTATGGGTGTGCACACAATATTTATATGTTC [CACACA_site2270]”, the “gcPBM binding intensity (ln)” value is 8.64.

As for TAATAATTTTATAAAGTGCATAAAAATAAAAATTTT, the “gcPBM binding intensity (ln)” value stood at 8.89.

Turning to TTTAGTGAGTTTGTTGTGCACTGAAAAAATTACAAT, the “gcPBM binding intensity (ln)” value is 10.5.

As for CATATTATTATTTTGGTGCATACTTATATATATTTT, the “gcPBM binding intensity (ln)” value was 9.74.

In the case of “AATATTTTTTTTTAAACATGCATATTTGCATTACCC [TGCATGCA_site437]”, the “gcPBM binding intensity (ln)” value came out at 6.99.

As to “ATAACATTCATATTCACACAAAAATATACTACATAG [CACACA_site4529]”, the “gcPBM binding intensity (ln)” value amounted to 7.09.

As to “TTGCATTAATTTATGTGTACATATAAATTTTTATTT [XGTACX_site3060]”, the “gcPBM binding intensity (ln)” value came to 7.41.

In the case of “GCTATTTATTTATATTGTACTTTTTTTTTTTTTTTT [XGTACX_site3624]”, the “gcPBM binding intensity (ln)” value is 7.67.

Take “TATTTTAACATTAGGTGTACATACAAAAATAAAAAT [XGTACX_site8577]”: the “gcPBM binding intensity (ln)” value came out at 7.37.

Turning to “GCATATTTTATAATTTTACACACCATATAAAATAAT [CACACA_site8904]”, the “gcPBM binding intensity (ln)” value amounted to 7.2.

As to “TGGGCACCCATATACACACACAAATACAATGATAAA [CACACA_site4762]”, the “gcPBM binding intensity (ln)” value was determined as 8.64.

For TTTTTGTTATTATGTGTGCACATATATATATATATA, the “gcPBM binding intensity (ln)” value stood at 9.79.

Turning to “TATAAACGCACCTACACACACAACGTAAATGCATTG [CACACA_site7120]”, the “gcPBM binding intensity (ln)” value came out at 10.6.

In the case of “TGTGTTCATATATGCACACGCATATATATTATTGTT [CACACA_site3822]”, the “gcPBM binding intensity (ln)” value turned out to be 7.02.

Take ATAAATAAAACAACAGTGCAATAAAATTAGTTGAGG: the “gcPBM binding intensity (ln)” value stood at 7.5.

In the case of “AGATATTTATTGAGTGCATGTTATAAAGGGAAAAAA [TGCATGCA_site88]”, the “gcPBM binding intensity (ln)” value stood at 10.3.

On to “TTTTATTATATGGAGGTGCATATATAATAATATAAT [GTGCAC_site9477]”, for which the “gcPBM binding intensity (ln)” value was 11.

On to “AAAAGACATTTTTTTTTATAAATACACACGTACGTG [TGCATGCA_negctrl_site281]”, for which the “gcPBM binding intensity (ln)” value turned out to be 6.95.

As to “AATATAATATAATGCACACATAAAAAAAAAAAAAAA [CACACA_site304]”, the “gcPBM binding intensity (ln)” value came to 7.47.

With “AGTAGGCATATTGGTTGTACAAAAAAATTATGCACC [XGTACX_site8925]”, the “gcPBM binding intensity (ln)” value stood at 10.3.

Turning to TTTTTAATTTCAATGGTGCAGTAATAATATAATAGT, the “gcPBM binding intensity (ln)” value turned out to be 10.5.

With TTTTAAAATTATTAGGTGCATATTTATTCTATATTT, the “gcPBM binding intensity (ln)” value was determined as 10.

For TATTTATAAATATGTGTGCACAATTTATTTTATAAT, the “gcPBM binding intensity (ln)” value turned out to be 9.67.

For TAATATTTTAATTGTGTGCACATTAATATTATAAAA, the “gcPBM binding intensity (ln)” value was 9.3.

For ATTTATTTCTTGTTAGTGCACTTTCTTTGGTAAAAT, the “gcPBM binding intensity (ln)” value amounted to 11.1.

Consider “AAAAAAAAAAAGTGCACACATAAAAATATGATCTAA [CACACA_site572]”, for which the “gcPBM binding intensity (ln)” value turned out to be 11.5.
